Results filed as inconclusive are left out. The source made the active and inactive calls. Unless noted, calls follow the shape of the dose curve; as a rule, active = well fitted curve in the direction sought with a large enough effect in the repeat runs; inconclusive = weak or mixed curves; inactive = no such curve, though single readings can be large; an effect the other way counts as inactive or inconclusive.
Experiments:
[1] = qHTS assay to identify small molecule agonists of the hypoxia (HIF-1) signaling pathway - cell viability counter screen (AID 1224844; calls by dose curve; also: nearly all actives have a fitted effect of over 50% in size)
How it was run: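 Viability counter screen: HRE-bla ME-180 cells plated 5 hrs before compound addition, treated 17 hrs at 37C and 5% CO2, then CellTiter-Glo added after the FRET reporter read; luminescence after 30 min.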

[2] = qHTS assay to identify small molecule agonists of H2AX (AID 1224845; active = well fitted activation curve with a large enough effect in the signal ratio in the repeat runs, not every such curve was filed as active; the % refers to the signal ratio)
How it was run: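 Wild-type CHO-K1 cells, plated overnight, exposed 3hr at 37C to 15 concentrations (0.76% DMSO final). Lysed, then HTRF anti-pH2AX (S139) cryptate and anti-H2AX-d2 antibodies, 24 hr room temperature; 665/620 nm emission read.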

[3] = qHTS assay to identify small molecule agonists of the hypoxia (HIF-1) signaling pathway (AID 1224846; active = well fitted activation curve with a large enough effect in the signal ratio in the repeat runs, not every such curve was filed as active; the % refers to the signal ratio)
How it was run: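 Agonist mode reporter screen. ME-180 cells stably expressing bla under HRE control received test compounds in DMSO for 17 hrs (37C, 5% CO2), and beta-lactamase activity was then detected with the CCF4-AM FRET substrate.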

[4] = qHTS assay to identify small molecule agonists of H2AX - cell viability counter screen (AID 1224847; calls by dose curve; also: top concentration of the series differs between compounds; nearly all actives have a fitted effect of over 30% in size)
How it was run: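 Counter-screen for viability: CellTiter-Glo ATP luminescence read after 3 h compound treatment (15-point titration, 0.76% DMSO final) of CHO-K1 cells at 37C, with 30 min room-temperature reagent incubation.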

[5] = qHTS RealTime-Glo MT Cell Viability Assay in HepG2 cells - 24 hour (AID 1224867); also: nearly all actives have a fitted effect of over 50% in size
How it was run: (§1)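 HepG2 suspension premixed with RealTime-Glo reagents is plated at 600 cells per well and left 5 h at 37 C/5% CO2. Compounds in DMSO then go in, and bioluminescence reflecting viable cell number is recorded over 40 h.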

[6] = qHTS RealTime-Glo MT Cell Viability Assay in HEK293 cells - 32 hour (AID 1224868); also: top concentration of the series differs between compounds; nearly all actives have a fitted effect of over 50% in size
How it was run: (§2)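 Reads taken at 0, 8, 16, 24, 32 and 40 h from the same wells. HEK293 cells (600/well) carried RealTime-Glo reagents from seeding, with compound added after a 5 h settle at 37 C.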

[7] = A CellTox Green Cytotoxicity Assay to monitor cytotoxicity in HEK293 cells - 0 hour (AID 1224869); also: nearly all actives have a fitted effect of over 50% in size
How it was run: (§3)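 Dead-cell fluorescence measured kinetically: asymmetric cyanine dye, HEK293, 600 cells/well, 5 h settle, 23 nL cpd/DMSO, 37 C, reads 0–40 h every 8 h.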

[8] = qHTS RealTime-Glo MT Cell Viability Assay in HepG2 cells - 40 hour (AID 1224870); also: nearly all actives have a fitted effect of over 50% in size
How it was run: (§4)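 HepG2 cells (600/well) mixed with RealTime-Glo MT reagent, settled 5 h at 37 C/5% CO2 before compound addition. Nonlytic NanoLuc luminescence from viable-cell prosubstrate reduction read repeatedly during 40 h treatment at 37 C.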

[9] = A CellTox Green Cytotoxicity Assay to monitor cytotoxicity in HEK293 cells - 40 hour (AID 1224871); also: nearly all actives have a fitted effect of over 45% in size
How it was run: as §3

[10] = qHTS RealTime-Glo MT Cell Viability Assay in HEK293 cells - 16 hour (AID 1224872)
How it was run: as §2

[11] = qHTS RealTime-Glo MT Cell Viability Assay in HepG2 cells - 8 hour (AID 1224873); also: nearly all actives have a fitted effect of over 55% in size
How it was run: as §4

[12] = qHTS RealTime-Glo MT Cell Viability Assay in HEK293 cells - 40 hour (AID 1224874); conditions: RealTime-Glo luminescence; max response: hits give low values; also: nearly all actives have a fitted effect of over 50% in size
How it was run: (§5)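 600 HEK293 cells per well, dispensed already mixed with RealTime-Glo MT reagents. Compound dosing came 5 h later. The same wells were read for luminescence at 0, 8, 16, 24, 32 and 40 h of exposure at 37 C.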

[13] = A CellTox Green Cytotoxicity Assay to monitor cytotoxicity in HEK293 cells - 24 hour (AID 1224875); also: nearly all actives have a fitted effect of over 45% in size
How it was run: as §3

[14] = A CellTox Green Cytotoxicity Assay to monitor cytotoxicity in HepG2 cells - 16 hour (AID 1224876); also: nearly all actives have a fitted effect of over 45% in size
How it was run: (§6)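 First, HepG2 cells (600/well) mixed with reagent were plated; second, after 5 h at 37 C they received compounds via pintool; third, fluorescence was measured at 0 h through 40 h at 8 h intervals.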

[15] = qHTS RealTime-Glo MT Cell Viability Assay in HepG2 cells - 32 hour (AID 1224877); also: nearly all actives have a fitted effect of over 55% in size
How it was run: as §1

[16] = A CellTox Green Cytotoxicity Assay to monitor cytotoxicity in HepG2 cells - 24 hour (AID 1224878); also: nearly all actives have a fitted effect of over 45% in size
How it was run: as §6

[17] = A CellTox Green Cytotoxicity Assay to monitor cytotoxicity in HepG2 cells - 40 hour (AID 1224879); also: nearly all actives have a fitted effect of over 40% in size
How it was run: as §6

[18] = qHTS RealTime-Glo MT Cell Viability Assay in HEK293 cells - 0 hour (AID 1224880)
How it was run: as §5

[19] = qHTS assay to identify small molecule agonists of the estrogen related receptor (ERR) signaling pathway from Tox21 library (AID 1224849; calls by dose curve; also: nearly all actives have a fitted effect of over 15% in size); conditions: ERR reporter cell line, ONE-Glo luciferase, 18 h; at 92.4 µM (top of the series) unless noted
How it was run: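 Quantitative HTS in agonist format: NTP ERR cell line, compounds transferred in DMSO after 6 h plating, 18 h incubation at 37 C, ONE-Glo luminescence endpoint.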
% is scaled to controls: 0 for no effect and ±100 for the full control effect.

CNS(=O)(=O)Cc1ccc2[nH]cc(CCN(C)C)c2c1
inactive: Potency [1] | Potency [2] | outcome [3] | Potency [4] | Potency [5] | Potency [6] | Potency [7] | Potency [8] | Potency [9] | Potency [10] | Potency [11] | max response [12] 2.61% | Potency [13] | Potency [14] | Potency [15] | Potency [16] | Potency [17] | Potency [18]

CCCC[C@H]1CN(CC2CCOCC2)C(=O)OC12CCN(C1(C)CCN(C(=O)c3c(C)ncnc3C)CC1)CC2
inactive: Potency [1] | Potency [2] | outcome [3] | Potency [4] | activity change, positive = activation [19] -0.219% | Potency [5] | Potency [7] | Potency [9] | Potency [10] | Potency [11] | max response [12] 0.654% | Potency [13] | Potency [14] | Potency [15] | Potency [18]

COc1ccc(C(C)=O)cc1
inactive: Potency [1] | Potency [2] | outcome [3] | Potency [4] | Potency [5] | Potency [6] | Potency [7] | Potency [8] | Potency [9] | Potency [10] | Potency [11] | max response [12] 21.1% | Potency [13] | Potency [14] | Potency [15] | Potency [16] | Potency [17] | Potency [18]

NC(=S)N/N=C/c1cccnc1
inactive: Potency [1] | Potency [2] | outcome [3] | Potency [4] | activity change, positive = activation [19] 0.0845% [at 42.5 µM] | Potency [5] | Potency [7] | Potency [9] | Potency [10] | Potency [11] | max response [12] 6.57% | Potency [13] | Potency [14] | Potency [15] | Potency [16] | Potency [17]

CCCCOc1cc(C(=O)OCCN(CC)CC)ccc1N
inactive: Potency [1] | Potency [2] | outcome [3] | Potency [4] | Potency [5] | Potency [6] | Potency [7] | Potency [8] | Potency [10] | Potency [11] | max response [12] -18% | Potency [15] | Potency [18]

S=C(S)NCCNC(=S)S
inactive: Potency [1] | Potency [2] | outcome [3] | Potency [4] | Potency [5] | Potency [6] | Potency [7] | Potency [8] | Potency [9] | Potency [10] | Potency [11] | max response [12] -4.71% | Potency [13] | Potency [14] | Potency [15] | Potency [16] | Potency [18]

N#Cc1cc2ccccc2c2ccccc12
inactive: Potency [1] | Potency [2] | outcome [3] | Potency [4] | Potency [5] | Potency [6] | Potency [7] | Potency [8] | Potency [9] | Potency [10] | Potency [11] | max response [12] -18.9% | Potency [13] | Potency [14] | Potency [15] | Potency [17] | Potency [18]

CCN(CCO)CCCC(C)Nc1ccnc2cc(Cl)ccc12 (stereo not given)
inactive: activity change, negative = cytotoxicity [1] 2.32% [at 6.97 µM] | activation (H2AX phosphorylation) [2] -1.66% [at 14 µM] | activation [3] 0.22% [at 7.01 µM] | activity change, negative = cytotoxicity [4] 1.55% [at 14 µM] | activity change, negative = cytotoxicity [5] 2.56% [at 6.97 µM] | activity change, negative = cytotoxic [6] 2.9% [at 6.97 µM] | cytotoxicity [7] -2.9% [at 6.97 µM] | activity change, negative = cytotoxic [8] 0.0181% [at 6.97 µM] | activity change, negative = cytotoxicity [10] 2.31% [at 6.97 µM] | viability change, negative = cytotoxic [11] 4.72% [at 6.97 µM] | max response [12] -1.22% | activity change [13] -1.16% [at 6.97 µM, hits give high values] | cytotoxicity increase [14] 19.7% [at 6.97 µM] | activity change, negative = cytotoxic [15] 2.34% [at 6.97 µM] | cytotoxicity [16] 14.8% [at 6.97 µM] | cytotoxicity increase [17] 10.5% [at 6.97 µM]

Source: PubChem BioAssay (Tox21)
